Screening data: PubChem BioAssay, The Scripps Research Institute Molecular Screening Center
proKLK7 act = proKLK7 zymogen activators, primary screen, biochemical, fluorescence intensity; Kallikrein-7 (Homo sapiens), P49862; purified proKLK7, EDANS-DABCYL substrate fluorescence; 100% is mature enzyme control, 0% vehicle; activation, % at 7 µM; AID 652039, 2013; actives 0.9% (n = 370,000);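 active means activation above the mean of all tested compounds plus 3 SD, computed per campaign excluding outliers beyond control limits, cut at about 13% in these data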
ADAM17 inh = ADAM17 inhibitors, primary screen, biochemical, QFRET. AID 720648, 2013. Disintegrin and metalloproteinase domain-containing protein 17 (Homo sapiens), P78536. recombinant ADAM17, EDANS/DABCYL FRET peptide cleavage. inhibition, % at 6.95 µM. actives 0.83% (n = 370,000);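 active means inhibition above the mean of compounds lying between control limits plus 3 SD, set per campaign, cut at about 8.5% in these data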
PLCg1 inh = PLC-gamma1 enzyme inhibitors, primary screen, biochemical, fluorescence, purified enzyme; 1-phosphatidylinositol 4,5-bisphosphate phosphodiesterase gamma-1 (Homo sapiens), P19174; fluorogenic substrate; inhibition, % at 12.2 µM; actives 0.84% (n = 370,000); AID 720700, 2013; in the data active means inhibition above about 9.5%
ADAM10 inh = human ADAM10 inhibitors, primary screen, biochemical, QFRET, HTS. Disintegrin and metalloproteinase domain-containing protein 10 (Homo sapiens), O14672. recombinant ADAM10, EDANS/DABCYL FRET peptide cleavage, 3 h. inhibition, % at 7 µM. actives 0.62% (n = 370,000);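 active means inhibition above a per-campaign cutoff equal to the mean of compounds falling between control-based bounds plus 3 SD, cut at about 20% in these data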
PLC-beta3 inh = human PLC-beta3 inhibitors, primary screen, biochemical, fluorescence; Purified PLC-beta3, fluorogenic substrate; inhibition, % at 12.2 µM; actives 0.18% (n = 370,000); AID 720704, 2013; in the data active means inhibition above about 11%
HGIII-sPLA2 inh = human group III sPLA2 inhibitors, primary screen, biochemical, QFRET, BODIPY PC-A2 liposome substrate; inhibition, % at 12.2 µM; Group 3 secretory phospholipase A2 (Homo sapiens), Q9NZ20; actives 0.56% (n = 370,000); AID 743126, 2013; QFRET BODIPY PC-A2 liposome hydrolysis, fluorescence;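 active means inhibition above mean plus 3 SD of compounds lying within the high and low control bounds, cut at about 19% in these data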
KLK7 act conf = proKLK7 zymogen activators, confirmation, biochemical, fluorescence intensity, triplicate. shares compounds with proKLK7 act. purified proKLK7, EDANS-DABCYL substrate fluorescence; scaled: vehicle 0, mature enzyme 100. actives 68% (n = 3,200). activation, % at 7 µM;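 active means activation, as change over the incubation, above the mean of all tested compounds plus 3 SD, cut at about 13% in these data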
EDANS-DABCYL int = EDANS-DABCYL substrate optical interference, artefact control for kallikrein-7 zymogen activator project, biochemical, fluorescence intensity, high throughput; activation, % at 7 µM; actives 80% (n = 3,200); shares compounds with proKLK7 act; no enzyme, 4 h; solvent 0%, active enzyme control 100%;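 active means activation above the all-compound mean plus 3 SD, ignoring values outside control-based bounds, cut at about 4.8% in these data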;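 further: value is the 4 h activation minus the activation read at time zero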
EDANS interf = counter-screen for kallikrein-7 activators: EDANS-DABCYL interference, dose response; shares compounds with proKLK7 act; EDANS-DABCYL peptide fluorescence interference, no enzyme; EC50, µM; actives 20% (n = 250); AID 720493;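 active means compounds that raise the fluorescence signal in this interference counterscreen, with EC50 at or below 10 µM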;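 further: intact quenched peptide substrate alone read at 355 nm excitation and 520 nm emission; signal is fluorescence gain from T0 to T4 after four hours at room temperature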
Large screens that a line does not name were inactive (follow-up assays come after a bar, where shown). Rows were chosen to be rich in hits. Some 3.4% of all compounds tested hit in one or more screens of this group.

CCC(=O)N1Cc2cc(C(=O)NCC(F)(F)F)nc(-c3cccc(-c4cncnc4)c3)c2[C@@H]1CCO	none
COC(=O)c1c(C)nc2c(c(SC)nn2-c2ccccc2)c1N	none
CNc1ccc(Cl)cc1C(N)=O	proKLK7 act 17 | KLK7 act conf inactive | EDANS-DABCYL int 20
CCCCc1cc(=O)oc2cc(C)cc(OCC(=O)N3CCC(C(=O)O)CC3)c12	proKLK7 act 17 | KLK7 act conf 25 | EDANS-DABCYL int 18 | EDANS interf inactive
COc1ccc(C2C(C(C)=O)=C(O)C(=O)N2CCO)c(OC)c1 (stereo not drawn)	none
Cc1ccc(-c2cc(-c3nnc(SCC(=O)NC4CCCCC4)n3N)[nH]n2)cc1	none
CCOc1ccc2nc(N3CCOCC3)nc(C)c2c1	proKLK7 act 21 | KLK7 act conf inactive | EDANS-DABCYL int inactive
CCOC(=O)CC1(C)c2nc(NC(C)=O)sc2Cc2sc(NC(C)=O)nc21	none
O=c1oc2cc(O)ccc2cc1-c1ccccc1	proKLK7 act 72 | KLK7 act conf 66 | EDANS-DABCYL int 77
CC(C)NC(=O)COc1coc(CN2CCN(C(=O)c3ccco3)CC2)cc1=O	none
CCCc1cc(=O)oc2cc(C)cc(OCC(=O)N3CCC(C(=O)O)CC3)c12	proKLK7 act 16 | KLK7 act conf 13 | EDANS-DABCYL int 16
COc1ccc(S(=O)(=O)NCC2CCC(C(=O)NCc3ccc(F)cc3)CC2)cc1 (stereo not drawn)	none
OC(c1ccccc1)(c1ccccc1)C1CCN(CCCOc2ccncc2)CC1	none
CCNc1cc2oc(=O)c(CN3CCOCC3)c(C)c2cc1C	proKLK7 act 43 | KLK7 act conf 69 | EDANS-DABCYL int 78
Nc1ccc2nc(-c3ccccc3)[nH]c2c1	proKLK7 act 77 | KLK7 act conf 61 | EDANS-DABCYL int 76
O=C(Cc1ccc(NC(=O)C2CCCN(C(=O)C3CCCC3)C2)cc1)Nc1ccc(C(=O)N2CCOCC2)cc1 (stereo not drawn)	none
CCOC(=O)c1cc2ccc3ccccc3c2oc1=O	proKLK7 act 53.0 | KLK7 act conf 74.1 | EDANS-DABCYL int 75.8
CC(C)c1ccc(/C=C2\Oc3c(ccc(O)c3CN3CCN(C)CC3)C2=O)cc1	proKLK7 act 38 | KLK7 act conf inactive | EDANS-DABCYL int inactive
COc1ccccc1NC(=O)Cc1nnc(SCC(=O)c2ccccc2)n1C	none
COC(=O)CNC(=O)COC(=O)c1cc(Cl)cc(Cl)c1N	proKLK7 act 15 | KLK7 act conf 53 | EDANS-DABCYL int 40 | EDANS interf inactive
Cc1nc2nc(-c3ccc(Cl)cc3)cn2nc1C	proKLK7 act 53 | KLK7 act conf 75 | EDANS-DABCYL int 79
COc1c(C)cc(S(=O)(=O)NCc2ccccn2)c(C)c1C	none
COc1ccc(C(=O)N(c2c(C)cccc2C)C(COC(C)=O)COC(C)=O)cc1	none
CN(C)CCCNC(=O)C[C@H]1C[C@H](C(=O)N2CCOCC2)[C@@]2(CCC3CCCC3)c3[nH]c4cc(-c5ccco5)ccc4c3CCN2C1=O	proKLK7 act 68.2 | KLK7 act conf 51.4 | EDANS-DABCYL int 51.1
C=CCN(CC=C)CC(O)Cn1c2ccccc2c2ccccc21 (stereo not drawn)	none
O=C1CC(N(O)c2ccccc2)C(=O)N1c1ccc(Cl)c(Cl)c1 (stereo not drawn)	proKLK7 act 34 | KLK7 act conf 459 | EDANS-DABCYL int 467
c1ccc2c(c1)NC(c1ccncc1)n1c-2nc2ccccc21 (stereo not drawn)	proKLK7 act 28.9 | KLK7 act conf inactive | EDANS-DABCYL int inactive
CCCCNC(=O)O[C@H]1CC[C@@]23CCCN2C(=O)CCC[C@H]3[C@H]1CCC	none (no result: proKLK7 act)
C/C(CC(=O)Nc1ccc([N+](=O)[O-])cc1)=N/NC(=O)C1C2CCCCC21 (stereo not drawn)	none
Cc1c(N(C)S(=O)(=O)c2ccc(Cl)c(C(=O)NCC(C)(C)N3CCOCC3)c2)c(=O)n(-c2ccccc2)n1C	none
Cc1ccccc1NC(=O)COC(=O)COc1ccc2ccc(=O)oc2c1	proKLK7 act 14 | KLK7 act conf 16 | EDANS-DABCYL int inactive | EDANS interf inactive
CCOc1ccc(C(=O)/C=C/Nc2ccc(S(=O)(=O)Nc3cc(C)nc(C)n3)cc2)cc1	proKLK7 act 147.3 | KLK7 act conf 237.7 | EDANS-DABCYL int 176.8
Cc1c(Cl)c(=O)oc2cc(OC(C)C)ccc12	proKLK7 act 15 | KLK7 act conf inactive | EDANS-DABCYL int inactive
Cc1ccc(CNC(=O)CCCCCNc2nc(=S)[nH]c3ccccc23)cc1	none
CC(C)c1nn2c(N)c(/C=C3\C=Nc4ccccc43)c(=O)nc2s1	none
C[C@]12Cc3ccccc3C1CC1=N[C@@H](c3ccccn3)O[C@@]13C[C@@H]2C(=O)N3C1CCN(Cc2ccccc2)CC1 (stereo partly drawn)	none
COc1ccc(/C=C(/CC(=O)NCc2ccc(Cl)cc2)c2nc3ccccc3s2)cc1	proKLK7 act 28 | KLK7 act conf 68 | EDANS-DABCYL int 57 | EDANS interf 2.4
Cn1c(-c2cc3ccc(OC(=O)C(C)(C)C)cc3oc2=O)nc2ccccc21	proKLK7 act 34.4 | KLK7 act conf 62.2 | EDANS-DABCYL int 60.0
Cc1nn(-c2ccccc2)c(NC(=O)C(C)C)c(-c2ccccc2)c1=O	none
O=S(=O)(Nc1ccc2c3c(cccc13)CC2)c1ccc(F)cc1	none
COc1ccc(S(=O)(=O)N(NC2=NS(=O)(=O)c3ccccc32)C(=O)C(C)C)cc1	none
